34 compounds from PubChem BioAssay (NCATS) can be followed below.

Each structure is given as a SMILES string. Records with an inconclusive call do not appear. Unmarked numbers belong to inactive results. The source made the active and inactive calls. Calls follow the shape of the dose curve; as a rule, active = well fitted curve in the direction sought with a large enough effect; inconclusive = small, poorly fitted or top-dose-only effect, or another doubt; inactive = no such curve, though single readings can be large; an effect the other way counts as inactive or inconclusive.

Sequence of Protein phosphatase 1D (Homo sapiens) (O15297 whole entry, looked up): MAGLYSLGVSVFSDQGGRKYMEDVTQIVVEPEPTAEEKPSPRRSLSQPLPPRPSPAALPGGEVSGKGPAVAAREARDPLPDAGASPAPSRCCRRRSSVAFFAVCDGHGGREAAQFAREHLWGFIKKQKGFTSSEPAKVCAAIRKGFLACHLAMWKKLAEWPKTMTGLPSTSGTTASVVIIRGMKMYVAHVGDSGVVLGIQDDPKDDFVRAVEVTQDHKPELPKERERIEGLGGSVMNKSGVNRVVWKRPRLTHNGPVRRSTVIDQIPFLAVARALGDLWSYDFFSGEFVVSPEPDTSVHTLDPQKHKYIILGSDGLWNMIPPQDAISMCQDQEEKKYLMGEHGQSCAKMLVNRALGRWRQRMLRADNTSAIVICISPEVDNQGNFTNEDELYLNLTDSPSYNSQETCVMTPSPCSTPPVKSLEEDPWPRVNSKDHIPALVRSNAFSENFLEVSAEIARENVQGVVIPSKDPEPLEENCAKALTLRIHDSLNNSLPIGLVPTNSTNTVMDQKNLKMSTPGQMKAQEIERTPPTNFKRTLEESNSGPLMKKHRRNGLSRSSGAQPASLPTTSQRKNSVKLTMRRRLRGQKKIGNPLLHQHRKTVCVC

Test system in the first experiment: not listed separately
Briefly: qHTS to identify inhibitors of the type 1 interferon - major histocompatibility complex class I in skeletal muscle: primary screen against the NCATS Mechanism Interrogation Plate v5.0 (MIPE) Libary (AID 1347411). Also: nearly all actives have a fitted effect of over 65% in size. Also: potency is read from the fitted curve at half-maximal effect.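 As to activity change, negative = inhibition: plate controls were vehicle for no effect and reference inhibitor for full effect.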 Particulars: iHSKM cells + IFN-b, HiBiT-tagged MHC-I luminescence, 24 h; series mostly up to 45.8 µM; activity change, negative = inhibition: at the top concentration. Put shortly: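 IFN-beta-driven (4 ng/ml) HLA-B-HiBit expression in CRISPR-tagged C25cl48 myoblasts; compounds 11-pt, 1:3, max 46 uM, 24 hr exposure; lytic NanoLuc complementation luminescence.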
Consider `N[C@@]1(C(=O)O)CS(=O)(=O)[C@H]2[C@H](C(=O)O)[C@H]21`, for which the “activity change, negative = inhibition” value was 12.6%.

For the compound `c1cc(-c2sc(-c3ccncc3)c(-c3ccncc3)c2-c2ccncc2)ccn1`, the “activity change, negative = inhibition” value is 0.806%. As to `CN(C)Cc1ccc(-c2nc3cccc4c3n2CCNC4=O)cc1`, the Potency is 14.7 µM (active). For `C[C@]12CC[C@@H]3c4ccc(O)cc4C[C@@H](CCCCCCCCCS(=O)CCCC(F)(F)C(F)(F)F)[C@H]3[C@H]1CC[C@H]2O` (stereo partly specified), the “activity change, negative = inhibition” value was 13.4%.

As for `CN[C@@H](C)C(=O)N[C@H]1CN(C(=O)CC(C)C)CC[C@H]2CC[C@@H](C(=O)NC(c3ccccc3)c3ccccc3)N2C1=O`, the “activity change, negative = inhibition” value was -13.4%. For the compound `CC(=O)Nc1ccc([C@H](C)C(=O)Nc2ncc(C(C)C)s2)cc1`, the Potency is 5.87 µM (active). With `CCOC(CN1C(=O)[C@](CC(=O)Nc2ccc(C)cc2)(NC(=O)Nc2ccc(C)cc2)c2ccccc21)OCC`, the “activity change, negative = inhibition” value was -27.3%. On to `COCCOC(=O)C1=C(C)NC2=C(C(=O)CC(c3ccccc3OC)C2)C1c1cccc(O)c1` (stereo unspecified), for which the “activity change, negative = inhibition” value is -21.8%. Take `CC(C)(C)Cn1c(N)nc2ccc(-c3[nH]c(C(C)(C)C)nc3-c3ccc(F)cc3)nc21`: the “activity change, negative = inhibition” value was -19.2%. As to `Clc1ccc(CCC(Cn2ccnc2)Sc2c(Cl)cccc2Cl)cc1` (stereo unspecified), the “activity change, negative = inhibition” value is -19%.

Take `CCNc1cc(NC2CCC(O)CC2)nc(Nc2ccc3c(ccn3Cc3ccccc3)c2)n1` (stereo unspecified): the “activity change, negative = inhibition” value is -5.26%. In the case of `CC(=O)Oc1cc2c(s1)CCN(C(C(=O)C1CC1)c1ccccc1F)C2` (stereo unspecified), the “activity change, negative = inhibition” value was 5.76%. As to `O=C(O)c1c(Cl)c(Cl)c(Cl)c(Cl)c1-c1c2cc(I)c(=O)c(I)c-2oc2c(I)c(O)c(I)cc12`, the Potency is 8.29 µM (active). As for `CCCCCN(C)CCC(O)(P(=O)(O)O)P(=O)(O)O`, the activity change, negative = inhibition is -11.6% [at 5.1 µM]. Still for that read-out and setting: then `NC(=O)c1ccc2nc(-c3ccc(Oc4ccc(Cl)cc4)cc3)[nH]c2c1`, with -33.6%. As to `CN1CCN(CCOc2cc(OC3CCOCC3)c3c(Nc4c(Cl)ccc5c4OCO5)ncnc3c2)CC1`, the Potency is 29.4 µM (active).

Consider `CCCCCCCCCCCC1=C(O)C(=O)C=C(O)C1=O`, for which the “activity change, negative = inhibition” value is -11.1%. For `O=C(NOCC(O)CO)c1cc(Br)c(F)c(F)c1Nc1ccc(I)cc1F` (stereo unspecified), the “activity change, negative = inhibition” value is -32.2%. With `O=C(Nc1ccccc1Br)N[C@@H]1CCN(c2ccc(C(F)(F)F)cn2)C1`, the “activity change, negative = inhibition” value is -6.54%. Consider `Cc1ccc(/C=N/NC(=O)c2ccccc2Oc2ccccc2)o1`, for which the “activity change, negative = inhibition” value is -10.9%. As for `COc1ccc(C2CC(c3ccccc3)=NN2c2ccc(S(N)(=O)=O)cc2)cc1` (stereo unspecified), the “activity change, negative = inhibition” value is -10.6%.

On to `Cc1ccc(C(=O)Nc2cccc(C(F)(F)F)c2)cc1Nc1nc(-c2cccnc2)nc2c1cnn2C`, for which the Potency is 33 µM (active). Turning to `CCOC(=O)C1=C(N)Oc2ccc(Br)cc2C1C(C#N)C(=O)OCC` (stereo unspecified), the “activity change, negative = inhibition” value was -14.5%. As to `NS(=O)(=O)c1cccc2c1C(=O)c1cccc(O)c1C2=O`, the Potency was 0.415 µM (active).

Consider `O=C(Nc1cccc(Br)c1)c1cccc(S(=O)(=O)N2CCCCCC2)c1`, for which the “activity change, negative = inhibition” value is -13.7%. For `O=C(O)c1cc(O)c2c(c1)C(=O)c1cccc(O)c1C2=O`, the “activity change, negative = inhibition” value is -7.9%. `CC#CCn1c(N2CCC[C@@H](N)C2)nc2c1c(=O)n(Cc1nc(C)c3ccccc3n1)c(=O)n2C`: the “activity change, negative = inhibition” value was -2.87%. Consider `CS(=O)(=O)N(Cc1ccco1)CC(O)Cn1c2ccccc2c2ccccc21` (stereo unspecified), for which the “activity change, negative = inhibition” value was -8.49%. Still for that read-out and setting: then `CCCCCNC(=O)N1CCC(CN(Cc2ccc(Cl)cc2)Cc2ccc([N+](=O)[O-])s2)C1` (stereo unspecified), with -29%. Take `C[C@H](NC(=O)c1sccc1OCc1ccc(Cl)cc1)c1ccccc1`: the “activity change, negative = inhibition” value was -26.4%. As for `O=C(O)c1ccc(-c2c[nH]c3ncc(-c4ccccc4)cc23)cc1C1CCCC1`, the “activity change, negative = inhibition” value was -18.2%.

The target in another experiment is Protein phosphatase 1D (Homo sapiens) (UniProt O15297). The experiment is described as follows: RapidFire Mass Spectrometry qHTS Assay for Modulators of WT P53-Induced Phosphatase 1 (WIP1) (AID 1347424).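 Also: amount of dephosphorylated VEPPL-S-QETFS peptide product formed by WIP1; plate controls were DMSO wells for no effect and GSK830371 inhibitor control at 10 µM for full effect.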 Particulars: WIP1 dephosphorylation of phosphopeptide, RapidFire MS; series mostly up to 63 µM; activity change, negative = inhibition: at the top concentration. Put shortly:
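Mass-spectrometric measurement of dephosphorylated peptide after a 5 min room-temperature reaction of 10 nM WIP1 with 2 uM phosphopeptide, following 1 h compound preincubation in 30 mM MgCl2 buffer.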
For orientation: In qHTS, concentration-response curves come from the screen itself.
`O=c1[nH]cnc2c1ncn2[C@H]1CC[C@@H](CO)O1`: the “activity change, negative = inhibition” value was 0.302%. `CC(=O)Oc1cc2c(s1)CCN(C(C(=O)C1CC1)c1ccccc1F)C2` (stereo unspecified): the “activity change, negative = inhibition” value is -13.1%.

Take `CC(C)OC(=O)C(C)(C)Oc1ccc(C(=O)c2ccc(Cl)cc2)cc1`: the “activity change, negative = inhibition” value was 20.1%.

Another experiment has the same target. The experiment is described as follows: Rhodamine-PBP qHTS Assay for Modulators of WT P53-Induced Phosphatase 1 (WIP1) (AID 1347425). Also: % of control where 0% means no effect. Particulars: recombinant WIP1, Rhodamine-PBP phosphate fluorescence, real-time; series mostly up to 57.5 µM; activity change, negative = inhibition: at the top concentration. Put shortly: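 Steps: enzyme with Rh-PBP sensor and compounds, room-temperature incubation of 1 hr, baseline read, addition of VEPPL-pS-QETFS (10 uM final), kinetic fluorescence reads at 525/598 nm. Activity equals final minus baseline signal.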
For the compound `O=c1[nH]cnc2c1ncn2[C@H]1CC[C@@H](CO)O1`, the “activity change, negative = inhibition” value was 15.3%. Still for that read-out and setting: then `CC(=O)Oc1cc2c(s1)CCN(C(C(=O)C1CC1)c1ccccc1F)C2` (stereo unspecified), with -4.79%.

On to `CC(C)OC(=O)C(C)(C)Oc1ccc(C(=O)c2ccc(Cl)cc2)cc1`, for which the “activity change, negative = inhibition” value is 13.5%.

Test system in the next experiment: not listed separately
The experiment is described as follows: Primary qHTS for inhibitors of La Crosse Virus (LACV) - induced cell death in SH-SY5Y cells (AID 1508616).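 Also: top concentration of the series differs between compounds; 0% = infected DMSO wells and 100% = uninfected DMSO wells; higher means more rescue of cells from virus-induced death.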 The note with it: SH-SY5Y LACV cytopathicity rescue, ATP luminescence, 6 d; series mostly up to 4.29 µM; activity change: at the top concentration. Put shortly: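 Screening measures cell viability in LACV-infected SH-SY5Y cultures. Compound was added before virus (0.01 MOI), and ATP was detected by luminescence 6 days later.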
In the case of `O=c1[nH]cnc2c1ncn2[C@H]1CC[C@@H](CO)O1`, the “activity change” value was 9.99%. On to `CC(=O)Oc1cc2c(s1)CCN(C(C(=O)C1CC1)c1ccccc1F)C2` (stereo unspecified), for which the “activity change” value is 9.02%.

With `CCCCCN(C)CCC(O)(P(=O)(O)O)P(=O)(O)O`, the “activity change” value was 6.33% [at 9.63 µM].

Regarding `O=c1c(-c2ccc(O)cc2)coc2cc(O)ccc12`, the “activity change” value was -23.3% [at 9.63 µM].
